The full list was thinned out, with hits kept by preference.
Vaccinia mCherry: inhibitors of vaccinia virus infection (mCherry reporter signal); Vaccinia virus mCherry reporter infection, fluorescence; Potency, µM (titrated, usually from 36.5 µM), for inactives: at the highest dose activity change, negative = inhibition, actives largely listed as inhibitors; actives 0.63% (n = 310,000); calls by dose curve; tested in A549 cells; further: potency means the concentration at half of the fitted maximal effect; on the % scale 0 is the no-effect control and ±100 the full control effect; nearly all actives have a fitted effect of over 35% in size
VACV Venus inh: inhibitors of vaccinia virus (Venus reporter) | Vaccinia virus Venus reporter expression, fluorescence | AID 720580 | Potency, µM (titrated, usually from 36.5 µM), without a hit: top-dose activity change, negative = inhibition, hits mostly inhibitors | actives 0.46% (n = 330,000); calls by dose curve; tested in A549 cells; further: potency means the concentration at half of the fitted maximal effect; on the % scale 0 is the no-effect control and ±100 the full control effect; nearly all actives have a fitted effect of over 30% in size
Shiga inhibitor: inhibitors of Shiga toxin in Vero cells; Vero cells, Shiga toxin protein synthesis inhibition reporter; inhibition, % at 38.7 µM; actives 9.2% (n = 290,000); in the data active means inhibition mostly above about 28%, no sharp cut-off; inactive means mostly below about 43%; further: 0% is about no effect
MARV entry inh: inhibitors of Marburg virus binding or cell entry | Marburg virus pseudotyped entry inhibition, cell reporter | Potency, µM (series often up to 37.8 µM), for inactives: top-dose activity change, negative = inhibition, actives largely listed as inhibitors | actives 1.8% (n = 300,000); calls by dose curve; tested in HEK293 cells; further: potency means the concentration at half of the fitted maximal effect; on the % scale 0 is the no-effect control and ±100 the full control effect
Lassa entry inh: inhibitors of Lassa virus binding or cell entry; AID 540256; actives 1.2% (n = 300,000); Potency, µM (series often up to 37.9 µM), for the others: at the top dose activity change, negative = inhibition, usual class: inhibitors; Lassa virus pseudotype entry inhibition, cell reporter; calls by dose curve; tested in HEK293 cells; further: potency means the concentration at half of the fitted maximal effect; on the % scale 0 is the no-effect control and ±100 the full control effect; nearly all actives have a fitted effect of over 50% in size
Cycloheximide cs: affects cycloheximide protein synthesis inhibition readout, counter-screen. cell reporter, cycloheximide protein synthesis inhibition counterscreen. actives 12% (n = 300,000). AID 2314. max response, %; in the data active means max response mostly above about 13%, no sharp cut-off; inactive means mostly below about 14%; further: read at 38.3 µM for the half of the compounds with a filed dose; 0% is about no effect
* hit, by the source's call; [ ] = another dose, or the depositor's remark.

What do the screens show for `CC(=O)c1ccc(-c2cc(F)cc3c2OC(CNC(=O)c2ccc[n+]([O-])c2)C3)s1` (stereo not given)?
Vaccinia mCherry: -4%; VACV Venus inh: 0%

Results for Cc1ccc(C(=O)c2ccc(C)cc2)cc1 ?
Vaccinia mCherry: inactive; VACV Venus inh: -6%; Shiga inhibitor: 79*; MARV entry inh: -1%[46.1 µM]; Lassa entry inh: 10%[46.1 µM]; Cycloheximide cs: 40*

How did Cc1ccccc1Nc1cc(C(=O)NC2CCCC2)c2ccccc2n1 do in these assays?
Vaccinia mCherry: 1%; VACV Venus inh: -9%; MARV entry inh: -1%[46.1 µM]; Lassa entry inh: -11%[46.1 µM]

How did Cc1ccc(NC(=O)Cn2nnnc2-c2ccccc2N)cc1 do in these assays?
Vaccinia mCherry: -5%; VACV Venus inh: -16%; MARV entry inh: -13%[46.1 µM]; Lassa entry inh: 5%[46.1 µM]

What do the screens show for `CCOc1cc(C(=O)N/N=C/C(Br)=C/c2ccccc2)cc(OCC)c1OCC`?
Vaccinia mCherry: inconclusive; VACV Venus inh: inconclusive; Shiga inhibitor: -16; MARV entry inh: inconclusive; Lassa entry inh: inconclusive; Cycloheximide cs: 2

How did CCOc1nc(C)ccc1-c1noc(-c2ccco2)n1 do in these assays?
Vaccinia mCherry: -19%; VACV Venus inh: -7%; Shiga inhibitor: 42; MARV entry inh: 11%; Lassa entry inh: 24%[14.3 µM]; Cycloheximide cs: 32*

Results for O=C(CSc1ccccc1)N1CCc2ccccc21 ?
VACV Venus inh: -22%; Shiga inhibitor: 93*; MARV entry inh: 5%[46.1 µM]; Lassa entry inh: -1%; Cycloheximide cs: 31*

What do the screens show for `Oc1ccccc1-c1nc(/C=C/c2ccccc2)nn1-c1ccccc1`?
Vaccinia mCherry: -5%; VACV Venus inh: 1%; Shiga inhibitor: 33; MARV entry inh: inconclusive; Lassa entry inh: -7%[46.1 µM]; Cycloheximide cs: 23*

Results for CCOc1ccc(-c2ccc(SCC(=O)NCC3CCCO3)nn2)cc1 (stereo not given) ?
Vaccinia mCherry: inactive; VACV Venus inh: -14%; Shiga inhibitor: 47; MARV entry inh: -23%[46.1 µM]; Lassa entry inh: -4%; Cycloheximide cs: 37*

Results for O=C(Cc1cccs1)N/N=C/C=C/c1ccccc1[N+](=O)[O-] ?
Vaccinia mCherry: -6%; VACV Venus inh: inconclusive; Shiga inhibitor: 62*; MARV entry inh: -25%[14.2 µM]; Lassa entry inh: inconclusive; Cycloheximide cs: 22*

What do the screens show for `CCOC(=O)c1ccc(-c2ccc(C3Nc4ccccc4C(=O)N3O)o2)cc1` (stereo not given)?
Vaccinia mCherry: inconclusive; VACV Venus inh: -16%; Shiga inhibitor: 145*; MARV entry inh: inconclusive; Lassa entry inh: inconclusive; Cycloheximide cs: 33*

Results for C=CCN(C(=O)Cc1cccs1)c1nc(-c2ccc(S(C)(=O)=O)cc2)cs1 ?
Vaccinia mCherry: -29%; VACV Venus inh: -16%; Shiga inhibitor: 73*; MARV entry inh: inconclusive; Lassa entry inh: inconclusive; Cycloheximide cs: 21*

Results for Cc1nc(-c2ccc3c(c2)OCCO3)cs1 ?
Vaccinia mCherry: inactive; VACV Venus inh: -8%; Shiga inhibitor: 169*; MARV entry inh: 19%[46.1 µM]; Lassa entry inh: inconclusive; Cycloheximide cs: 44*

What do the screens show for `O=C(Cn1c(=O)n(Cc2ccco2)c(=O)c2ccc(C(=O)NC3CCCC3)cc21)Nc1ccc(F)cc1`?
Vaccinia mCherry: 19%; VACV Venus inh: 6%; MARV entry inh: -20%[46.1 µM]; Lassa entry inh: 3%[46.1 µM]

What do the screens show for `Brc1ccc(CSc2nnc(-c3cccnc3)o2)cc1`?
Vaccinia mCherry: -7%; VACV Venus inh: -13%; Shiga inhibitor: 7; MARV entry inh: 8%[46.1 µM]; Lassa entry inh: 11%[46.1 µM]; Cycloheximide cs: -2

How did CC(=O)c1c(C)[nH]c(C(=O)NCCC2=CCCCC2)c1C do in these assays?
Vaccinia mCherry: inconclusive; VACV Venus inh: inconclusive; Shiga inhibitor: 105*; MARV entry inh: inconclusive; Lassa entry inh: inconclusive; Cycloheximide cs: 49*

How did Cc1ccc2nc(-c3cccc(Br)c3)cc(C(=O)NC3=NCCS3)c2c1 do in these assays?
Vaccinia mCherry: -7%; VACV Venus inh: -18%; Shiga inhibitor: 76*; MARV entry inh: -13%; Lassa entry inh: -17%; Cycloheximide cs: 15

Results for Cc1cc(C=C2C(=O)CCCC2=O)c(C)n1-c1ccccc1 ?
Vaccinia mCherry: -19%; VACV Venus inh: 0%; Shiga inhibitor: 10; MARV entry inh: -9%; Lassa entry inh: 7%; Cycloheximide cs: 16*

Results for COc1ccc(-c2cc(C(=O)Nc3ccc(C#N)cc3)no2)cc1 ?
Vaccinia mCherry: -7%; VACV Venus inh: -11%; MARV entry inh: -14%[46.1 µM]; Lassa entry inh: 0%[46.1 µM]

Results for COc1ccc(NC(=O)CSc2nccn2Cc2ccccc2)c(OC)c1 ?
Vaccinia mCherry: -19%; VACV Venus inh: -16%; Shiga inhibitor: 17; MARV entry inh: 0%; Lassa entry inh: 1%; Cycloheximide cs: 12

Results for CCCC[C@@H]1C[C@H]1[C@@H](NC(=O)c1cccs1)c1ccc(Cl)cc1 ?
Vaccinia mCherry: inactive; VACV Venus inh: -4%; Shiga inhibitor: -13; MARV entry inh: inconclusive; Lassa entry inh: 3%; Cycloheximide cs: -3

What do the screens show for `COc1ccc(-c2nnn(CC(=O)c3ccccc3)n2)cc1OC`?
Vaccinia mCherry: inactive; VACV Venus inh: -6%; Shiga inhibitor: -4; MARV entry inh: 9%; Lassa entry inh: -6%; Cycloheximide cs: 4

Results for O=C(NNC(=S)Nc1ccccc1Cl)c1ccccc1Br ?
Vaccinia mCherry: -16%; VACV Venus inh: -16%; Shiga inhibitor: 74*; MARV entry inh: -27%; Lassa entry inh: inconclusive; Cycloheximide cs: 49*

How did COC(=O)c1ccc(NC(=O)CSCc2ccccc2C)cc1 do in these assays?
Shiga inhibitor: 7; MARV entry inh: 11%; Lassa entry inh: -2%; Cycloheximide cs: 15

Results for Cc1ccc(Nc2n[nH]c(C)c2[N+](=O)[O-])cc1 ?
Vaccinia mCherry: -9%; VACV Venus inh: -10%; Shiga inhibitor: 43*; MARV entry inh: -6%; Lassa entry inh: 14%; Cycloheximide cs: 29*

Results for CC1=NN(Cc2cc(C(C)(C)C)c(O)c(C(C)(C)C)c2)C(=O)C1 ?
Shiga inhibitor: -5; Cycloheximide cs: -3

What do the screens show for `CC(C)=CCC/C(C)=C/COc1ccc2ccc(=O)oc2c1`?
Vaccinia mCherry: -6%; VACV Venus inh: -1%; Shiga inhibitor: 9; Cycloheximide cs: 8

What do the screens show for `Cc1occc1C(=O)Nc1cccc(Cl)c1Cl`?
Shiga inhibitor: 48; Cycloheximide cs: 24*

How did CCCn1ccc2c(OCC(=O)NCc3ccccc3Cl)cccc2c1=O do in these assays?
Vaccinia mCherry: -20%; VACV Venus inh: -12%; Lassa entry inh: inconclusive

What do the screens show for `Cc1ccc(C(=O)COC(=O)C2CCC2)cc1`?
Vaccinia mCherry: -17%; VACV Venus inh: -15%; Shiga inhibitor: 48*; MARV entry inh: inconclusive; Lassa entry inh: -7%[46.1 µM]; Cycloheximide cs: 36*

How did c1ccc2c(c1)oc1c(NCCCn3ccnc3)ncnc12 do in these assays?
VACV Venus inh: 3%; Shiga inhibitor: -11; MARV entry inh: -3%; Lassa entry inh: 5%; Cycloheximide cs: -4
